Source: PubChem (National Center for Advancing Translational Sciences (NCATS))
NS1 function inh: influenza NS1 inhibition; Potency, µM (top dose mostly 46.1 µM), for inactives: at the highest dose activity, positive = more growth; 270,000 compounds, 0.4% hits; AID 2326; calls by dose curve; note: actives are rising curves; nearly all actives have a fitted effect of over 50% in size
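A cell-based growth assay was used: compounds that relieve NS1-induced slow growth of budding yeast raise OD600. Assay medium was yeast nitrogen base with ammonium sulphate and -URA supplement, pH 6.0, with 2% galactose.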
AMA1 RON2 block: disrupts binding of P. falciparum AMA1 to RON2; 360,000 compounds, 0.2% hits; AlphaScreen AMA1-biotinylated RON2 peptide binding; AID 720542; Potency, µM (top dose mostly 58.2 µM), for inactives: at the top dose activity change, negative = inhibition, usual class: inhibitors;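 note: 0% = vehicle wells and -100% = peptide control; nearly all actives have a fitted effect of over 45% in size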
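AMA1 (3D7) with his tag at 25 nM final met compounds first, then biotinylated RON2 peptide at 25 nM; detection used donor plus acceptor beads, 10 µg/mL apiece, read by AlphaScreen after 30 min at room temperature.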
Pf growth 96h: inhibits malaria parasite growth, 96 h; 320,000 compounds, 6.9% hits; P. falciparum luciferase reporter growth, 96 h; Potency, µM (doses to about 28.7 µM), inactives show at the top dose activity change, negative = inhibition, most hits filed as inhibitors; note: % is set by controls: 0 for no effect and ±100 for the full control effect
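Two-generation exposure (96 h) targets delayed-death phenotype. Reporter parasites carrying integrated firefly luciferase, in red cells at 2% hematocrit and 0.05% parasitemia final, kept at 37 C, 5% CO2; luminescence loss indicates inhibition.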
Pf growth 48h: inhibits P. falciparum growth in the first generation, 48 h; P. falciparum luciferase growth in erythrocytes, 48 h; Potency, µM (highest dose often 28.7 µM), inactives show at the highest dose activity change, negative = inhibition, hits mostly inhibitors; 310,000 compounds, 5.9% hits; AID 504832; note: % is set by controls: 0 for no effect and ±100 for the full control effect
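Here the parasites carry a stable luciferase gene and grow inside erythrocytes in Albumax-based RPMI medium with compound for one erythrocytic cycle. Activity is scored as loss of luminescent signal.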
Sm TGR block: inhibitors of Schistosoma mansoni thioredoxin glutathione reductase. AID 485364. Potency, µM (highest dose often 114 µM), for inactives: top-dose activity change, negative = inhibition, actives largely listed as inhibitors. 360,000 compounds, 3% hits. Q962Y6. purified TGR, DTNB reduction, TNB absorbance 405 nm; note: % is set by controls: 0 for no effect and ±100 for the full control effect; nearly all actives have a fitted effect of over 60% in size
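First, TGR (20 nM dispensed) and NADPH were mixed with compound. Second, a 15 min room-temperature incubation followed. Third, further NADPH and then DTNB were added to start the reaction. Finally, TNB absorbance was monitored kinetically.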
The depositor's hits bear a star; ? = inconclusive; . = not tested or not shown; [ ] = remark or other dose. Most compounds without a hit are left out; they make up all but 11% or so of the library. Unless noted, calls come from the whole dose curve; as a rule, active = well fitted curve in the direction sought with a large enough effect; inconclusive = small, poorly fitted or top-dose-only effect, or another doubt; inactive = no such curve, though single readings can be large; an effect the other way counts as inactive or inconclusive. Potency is the fitted concentration of half-maximal effect.

SMILES	NS1 function inh	AMA1 RON2 block	Pf growth 96h	Pf growth 48h	Sm TGR block
COc1ccc(Br)cc1[C@@H]1Nc2ccc(C(=O)O)cc2[C@@H]2C=CC[C@@H]21	.	.	.	.	-19.6%
CCOC(=O)C1CCCN(C(=O)COc2ccc(S(=O)(=O)N3CCOCC3)cc2)C1 (stereo not given)	.	-11.5%	.	.	.
O=C(Cc1cccs1)NNC(=O)C12CC3CC(CC(C3)C1)C2	.	6.4%	-1.8%	10.4µM*	-4.9%
CC(=O)NCC(=O)N(c1c(C)n(C)n(-c2ccccc2)c1=O)C1(C(=O)NC2CCCC2)CCCCC1	2.1%	0.0%	?	-4.3%	1.5%
CC1=C(C(=O)Nc2ccc(C)cc2)C(c2ccccc2Cl)n2nnnc2N1 (stereo not given)	.	.	.	.	5.5%
Cc1ccc(C)c(NC(=S)N2CCC(NC(=O)c3ccco3)CC2)c1	0.6%	10.1%	47.5%	0.7%	-9.0%
Cc1ccc(S(=O)(=O)c2c(N)n(Cc3ccco3)c3nc4ccccc4nc23)cc1C	?	21.1%	.	10.4µM*	10µM*
O=C(Nc1cccc2nsnc12)c1ccc(-c2ccc(Br)cc2)o1	3.9%	7.2%	22.4%	39.2%	35.5µM*
CC1=C(C(=O)NC2CCCCC2C)C2(CCC(C)CC2)OC1=O (stereo not given)	?	-4.9%	-5.4%	9.28µM*	3.4%
CCN1c2ccccc2NC2C1C(C(C)=O)C(=O)N2c1ccc(Cl)cc1 (stereo not given)	-0.3%	-12.0%	-102.0%	13.1µM*	-10.4%
COc1ccccc1N1C(=O)c2ccc(C(=O)Nc3ccc(C(=O)O)cc3)cc2C1=O	4.1%	-2.8%	-29.0%	28.5%	89.1µM*
CNC(=O)NC(=O)C(C)OC(=O)c1ccc(Cl)c(S(=O)(=O)Nc2ccc(F)cc2)c1 (stereo not given)	1.0%	-15.5%	1.3%	-1.9%	-0.8%
CCc1ccc(-c2cnc3nc[nH]c(=O)c3n2)cc1	.	5.9%	.	.	.
CC(C)CNC(=S)N1CCC(NC(=O)c2ccco2)CC1	.	20.8%	11.7µM*	-3.2%	-5.3%
O=[N+]([O-])c1ccccc1S(=O)(=O)NCCSCc1ccco1	.	-12.1%	?	-26.7%	25.1µM*
CC(C)CCNC(=O)C(c1ccncc1)N(C(=O)Cn1nnc(-c2ccc(F)cc2)n1)c1ccccc1F (stereo not given)	.	-16.1%	6.57µM*	?	3.0%
Cc1cc(C)c2cccc(NC(=S)NC(=O)c3ccccc3)c2n1	-0.7%	61.1%	1.85µM*	10.4µM*	-2.3%
O=S(=O)(c1cc(O)ccc1O)c1cccc2c(S(=O)(=O)c3cc(O)ccc3O)cccc12	.	8.91µM*	13.1µM*	10.4µM*	11.2µM*
O=C1Oc2ccccc2C(=O)/C1=C\N1CCN(c2ccccc2)CC1	.	3.6%	8.1%	5.0%	-21.4%
CC(C)c1ccc(OCC(=O)NC(C)c2ccccc2)cc1 (stereo not given)	-8.5%	5.1%	13.1µM*	20.1%	-3.4%
CCOC(=O)C1=C(C)NC(=O)NC1c1ccc(-c2ccc(Cl)cc2)o1 (stereo not given)	-4.6%	-4.1%	-18.2%	7.7%	.
Cc1ccc(S(=O)Cc2nc(-c3ccc(C(=O)NC(C)c4ccccc4)cc3)oc2C)cc1 (stereo not given)	.	.	.	.	14.1µM*
CC(=O)Oc1ccc2nc(-c3ccco3)oc(=O)c2c1	27.0%	9.0%	-27.9%	-3.8%	?
Nc1c(C(=O)Nc2ccccc2)sc2nc3c(c(-c4ccco4)c12)CCC3	25.8%	-16.1%	?	?	0.5%
CC(C)CCNC(=O)c1ccc(NC(=O)N2CCCCc3ccccc32)cc1	.	.	.	.	-1.2%
SMILES	NS1 function inh	AMA1 RON2 block	Pf growth 96h	Pf growth 48h	Sm TGR block
COc1ccc(NC(=O)CCn2c(=O)c3cccn3c3ccccc32)cc1	-2.3%	0.8%	?	-10.8%	-1.3%
Cc1ccc(NC(=O)Cn2c(=O)n(CCc3ccccc3)c(=O)c3sc4ccccc4c32)cc1C	.	.	.	.	0.8%
CCC(C)(C)n1nnnc1C(c1ccncc1)N1CCC(C)CC1 (stereo not given)	-4.7%	0.3%	5.3%	-23.6%	-19.7%
O=S(=O)(O)c1cc(O)ccc1O	.	-10.4%	43.0%	25.6%	-19.6%
COc1cccc(C(C(=O)NC2CCCCC2)N(C(=O)Cc2cccs2)c2ccc(-n3cnnn3)c(OC)c2)c1 (stereo not given)	15.0%	-3.8%	4.7%	10.4µM*	-0.8%
COCc1nnc(NC(=O)CCS(=O)(=O)c2ccccc2)s1	-10.7%	2.0%	19.5%	-19.2%	-2.1%
Cc1c(N=Nc2c(O)[nH]c(=S)[nH]c2=O)c(=O)n(-c2ccccc2)n1C	-2.8%	-33.4%	?	-15.7%	-4.8%
O=C(CCS(=O)(=O)c1ccccc1)Nc1ncc([N+](=O)[O-])s1	-24.9%	2.0%	-3.2%	?	44.7µM*
COc1ccc(C(CNC(=O)c2cccc(Br)c2)N2CCCC2)cc1 (stereo not given)	3.5%	1.8%	?	.	-12.2%
CCOc1ccc(NC(=O)CSc2ccc3nnc(-c4ccccn4)n3n2)cc1	10.1%	0.0%	?	?	6.5%
CC(NC(=O)C(NS(=O)(=O)c1cccc2nsnc12)C(C)C)c1ccccc1 (stereo not given)	-2.7%	-8.2%	?	4.2%	7.0%
C[C@@]12C(=O)Nc3ccc(Br)cc3C(=O)N1[C@H]1c3cc(Br)ccc3OC[C@@H]1[C@@H]2c1ccccc1	.	0.3%	3.29µM*	3.29µM*	-8.2%
CC(=O)NC(=S)Nc1cccc2c(C)cc(C)nc12	.	56.6%	9.8%	3.7%	3.4%
O=P(c1ccccc1)(c1ccccc1)C(c1ccccn1)P(=O)(c1ccccc1)c1ccccc1	-0.5%	-6.3%	9.28µM*	?	7.6%
CC(=O)Nc1cccc(NC(=O)CSc2ncc(-c3ccc(Cl)cc3)n2Cc2ccco2)c1	-53.3%	-4.9%	?	?	-19.0%
CN(CCNC(=O)Cn1c(=O)sc2ccccc21)Cc1ccccc1	2.3%	-1.4%	4.65µM*	.	0.0%
Cc1ccc(C(=O)NC2CC3CCCC(C2)N3Cc2ccccc2)cc1 (stereo not given)	7.3%	24.2%	?	?	-0.6%
O=C(O)c1ccc(-c2ccc(/C=C3\NC(=O)N(Cc4ccc(Cl)cc4)C3=O)o2)cc1Cl	7.2%	-19.7%	-4.1%	14.7µM*	.
CCOC(=O)c1c(NC(=S)Nc2ccc(Cl)cc2)sc2c1CCN(C)C2	-2.3%	-1.6%	?	?	-25.3%
C/C(=N\N=C(N)N)c1ccc(Cl)c(Cl)c1	3.1%	10.2%	?	4.15µM*	.
COc1ccc(OC)c(C(O)C2CCCCN2)c1 (stereo not given)	0.6%	-7.3%	3.29µM*	?	-5.3%
CC[n+]1cc(-c2ccccc2)nc(N2CCOCC2)n1	-14.9%	-20.5%	-15.3%	2.33µM*	-9.5%
Cc1cc(C)c2c(n1)nn1c(NCCCn3ccnc3)cc(C)nc21	-9.4%	.	?	10.4%	11.5%
COc1ccc2[nH]c3c(=O)n(CCCCC(=O)NCCC(C)C)c(=S)[nH]c3c2c1	.	95.1%	5.22µM*	?	-6.9%
Oc1c(I)cc(Cl)c2cccnc12	-38.9%	-51.0%	?	?	?
